Test results published in PubChem BioAssay (NCATS).
Inconclusive results are not listed. Where a call stands in place of a potency, no number is given. The source made the active and inactive calls. Unless noted, calls follow the shape of the dose curve; as a rule, active = well fitted curve in the direction sought with a large enough effect in the repeat runs; inconclusive = weak or mixed curves; inactive = no such curve, though single readings can be large; an effect the other way counts as inactive or inconclusive.

Legend:
[1] = target: Calcium and integrin-binding protein 1 (Homo sapiens) (UniProt Q99828); assay: Primary qHTS for Identification of Calcium Integrin Binding Protein 1 (CIB1) Competitor (AID 1508620; active = well fitted curve in the direction sought with a large enough effect; an effect the other way counts as inactive or inconclusive;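 also: GST tagged CIB1 binding a fluorescein labelled alphaIIb integrin peptide tracer; top concentration of the series differs between compounds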)
Sequence of Calcium and integrin-binding protein 1 (Homo sapiens) (Q99828 whole entry, looked up): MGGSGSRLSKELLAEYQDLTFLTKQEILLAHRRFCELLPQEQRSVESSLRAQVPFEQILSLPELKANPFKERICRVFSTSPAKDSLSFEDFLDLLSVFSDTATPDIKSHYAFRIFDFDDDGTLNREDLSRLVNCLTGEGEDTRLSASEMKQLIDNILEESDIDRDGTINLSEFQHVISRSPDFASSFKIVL
Summary of the method: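 Fluorescence polarization competition: GST-tagged CIB1 (1 uM final) preincubated with compound 15 min at room temperature, then FITC-labelled alphaIIb peptide (100 nM final) added. After 15 min at room temperature, polarization read at Ex 480/Em 540.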

[2] = target: Cytochrome P450 2D6 (Homo sapiens) (UniProt P10635); assay: Cytochrome P450 family 2 subfamily D member 6 (CYP2D6) small molecule antagonists: luciferase biochemical (cell-free) qHTS assay (AID 1645840); also: nearly all actives have a fitted effect of over 55% in size; also: potency is read from the fitted curve at half-maximal effect
Sequence of Cytochrome P450 2D6 (Homo sapiens) (P10635 whole entry, looked up): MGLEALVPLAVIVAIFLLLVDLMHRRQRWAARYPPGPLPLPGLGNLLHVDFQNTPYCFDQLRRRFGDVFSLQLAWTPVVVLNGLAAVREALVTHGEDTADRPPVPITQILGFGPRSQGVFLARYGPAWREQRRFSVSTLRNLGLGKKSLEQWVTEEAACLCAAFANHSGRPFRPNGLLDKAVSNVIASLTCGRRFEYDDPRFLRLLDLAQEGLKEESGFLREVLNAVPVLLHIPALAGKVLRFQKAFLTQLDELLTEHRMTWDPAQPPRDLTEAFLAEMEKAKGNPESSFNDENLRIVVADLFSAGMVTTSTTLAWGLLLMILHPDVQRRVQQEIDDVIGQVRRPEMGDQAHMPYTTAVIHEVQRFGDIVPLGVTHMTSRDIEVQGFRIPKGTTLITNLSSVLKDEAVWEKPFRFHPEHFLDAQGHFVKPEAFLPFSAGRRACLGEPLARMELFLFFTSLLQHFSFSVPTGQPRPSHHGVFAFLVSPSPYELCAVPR
Summary of the method: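 P450-Glo luminescent screen: recombinant CYP2D6 enzyme–proluciferin substrate mix preincubated with compound 10 min at room temperature, then NADPH regeneration added for 1 h at room temperature. Detection reagent added for 20 min; luciferin light read as relative luminescence units.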

CCOc1ccc(-n2c(C(C)N(Cc3cccnc3)C(=O)Cc3ccc(F)c(C(F)(F)F)c3)nc3ncccc3c2=O)cc1 (stereo not given)
Potency [1]: inactive | Potency [2]: 23.9 µM (active)

O=C(COc1ccc2ccccc2c1Br)Nc1cccnc1
Potency [1]: inactive | Potency [2]: 0.301 µM (active)

C=CC(=O)Nc1cccc(Nc2nc(Nc3ccc(NC4CN(CCF)C4)cc3OC)ncc2C(F)(F)F)c1
Potency [1]: inactive | Potency [2]: 13.5 µM (active)

Cc1cc(NC(=O)NCCN2CCC(O)(Cc3ccccc3)CC2)c2ccccc2n1
Potency [1]: inactive | Potency [2]: 8.49 µM (active)

O=C(c1ccc(Cl)cc1)N1CCN(c2ccnc3cc(Cl)ccc23)CC1
Potency [1]: inactive | Potency [2]: 8.49 µM (active)

Cn1c(SCC(=O)N2CCC[C@H]2C(=O)Nc2ccccc2-c2ccccc2)nc2ccccc21
Potency [1]: inactive | Potency [2]: 16.9 µM (active)

CCC(C)CNCC(=O)N1CCC2SC=CC2C1COc1cccc(C)c1 (stereo not given)
Potency [1]: inactive | Potency [2]: 0.0756 µM (active)

Cc1ccnn1-c1ccc(C(=O)N2CCN(S(=O)(=O)c3ccc(Cl)c(C(F)(F)F)c3)CC2)cc1
Potency [1]: inactive | Potency [2]: inactive

N#Cc1cnc2c(Cl)cc(NCc3cn(CCN4CCCCCC4)nn3)cc2c1Nc1ccc(F)c(Cl)c1
Potency [1]: inactive | Potency [2]: 0.849 µM (active)

CC(C)S(=O)(=O)c1ccc2nccc(Nc3ccc4scnc4c3)c2c1
Potency [1]: inactive | Potency [2]: 10.7 µM (active)

CN1CCN(C(=O)CN[C@@H]2C[C@H]2c2ccc(OCc3ccccc3)cc2)CC1
Potency [1]: inactive | Potency [2]: 10.7 µM (active)

O=C(NCc1ccc(OC(F)(F)F)cc1)C1c2c(F)cccc2C(=O)N1CCc1ccccn1 (stereo not given)
Potency [1]: inactive | Potency [2]: 10.7 µM (active)

NS(=O)(=O)c1ccc(N2CCN(CC[C@@H]3OCCc4ccccc43)CC2)cc1
Potency [1]: inactive | Potency [2]: 23.9 µM (active)

CCC(=O)N1CCOc2c(cc(-c3ccc(OC)c(OC)c3)cc2OC[C@H]2CCCN(C)C2)C1
Potency [1]: inactive | Potency [2]: 13.5 µM (active)

COc1cc2c(cc1OCCCN1CCCC1)N=C(N)C21CCC1
Potency [1]: inactive | Potency [2]: 23.9 µM (active)

CCNC(=O)c1noc(-c2cc(Cl)c(O)cc2O)c1-c1ccc(OC)cc1
Potency [1]: inactive | Potency [2]: 26.8 µM (active)

CCc1ccc(-c2nc(CSCC(=O)NCCc3ccccc3)c(C)o2)cc1
Potency [1]: inactive | Potency [2]: 15.1 µM (active)

COc1cc(/C=N\NC(=O)c2ccc3c(c2)OCO3)ccc1OCc1ccccc1
Potency [1]: inactive | Potency [2]: 2.39 µM (active)

COc1ccc(CNc2nc(N(CCO)CCO)nc3c2ncn3C(C)C)cc1
Potency [1]: inactive | Potency [2]: inactive

COc1cc(-c2cn(C3CCc4c(F)cccc4N(CC(F)(F)F)C3=O)nn2)ccc1-n1cnc(C)c1 (stereo not given)
Potency [1]: inactive | Potency [2]: 26.8 µM (active)

COc1cc(OC)c2c(=O)[nH]c(-c3cc(C)c(OCCO)c(C)c3)nc2c1
Potency [1]: inactive | Potency [2]: inactive

CN(C)CCN(Cc1ccccc1)C(=O)c1cc(-c2ccc(F)cc2)n2nc(C(C)(C)C)cc2n1
Potency [1]: inactive | Potency [2]: 16.9 µM (active)

Cn1cc(-c2cnn3c(N)c(Br)c([C@@H]4CCCNC4)nc23)cn1
Potency [1]: inactive | Potency [2]: 10.7 µM (active)

O=C(Nc1ccc(CN2CCOCC2)cc1)c1ccc(-c2cccc(Cl)c2)o1
Potency [1]: inactive | Potency [2]: 15.1 µM (active)

COc1cc(CN(CCN)C(=O)c2cccs2)ccc1OCc1ccccc1
Potency [1]: inactive | Potency [2]: 0.849 µM (active)

O=C(Nc1ccc(N(Cc2ccsc2)C(=O)Cn2nnc3ccccc32)cc1)C1CC1
Potency [1]: inactive | Potency [2]: 4.77 µM (active)

Cc1cccc(C#Cc2cc(F)cc(C#N)c2)n1
Potency [1]: inactive | Potency [2]: inactive

N#Cc1ccc(COc2ccc(-c3cccc4nc(NC(=O)C5CC5)nn34)cc2)cn1
Potency [1]: inactive | Potency [2]: inactive

CCCCC1CCC(c2nc(-c3ccncc3)no2)CC1 (stereo not given)
Potency [1]: inactive | Potency [2]: 0.536 µM (active)

O=C(Nc1ccccc1)N1CCC(Cc2cnc3ccccc3c2)CC1
Potency [1]: inactive | Potency [2]: 26.8 µM (active)

COC(C)(C)CCn1nc(Nc2c(C)cccc2C)c2cnc(Nc3ccc(OCCN4CCCC4)c(F)c3)nc21
Potency [1]: inactive | Potency [2]: 15.1 µM (active)

CC(C)(C)OC(=O)c1ncn2c1C(C)(C)Nc1ccccc1-2
Potency [1]: inactive | Potency [2]: inactive

CCCc1cc(C)[nH]c(=O)c1CNC(=O)c1cc(-c2ccnc(N3CCN(C)CC3)c2)cc2c1cnn2C(C)C
Potency [1]: inactive | Potency [2]: 23.9 µM (active)

Cc1cc(F)ccc1-c1nc(NCCN=C(N)NC#N)nc2c1ccc(=O)n2-c1c(F)cccc1F
Potency [1]: inactive | Potency [2]: 19 µM (active)

Cc1cccc(CC(=O)N2CCc3c2ccc(-c2cn(C)c4ncnc(N)c24)c3F)n1
Potency [1]: inactive | Potency [2]: inactive
